Records with an inconclusive call do not appear. The source made the active and inactive calls. Unless noted, the call rests on the fitted dose curve; in most records, active means well fitted curve in the direction sought with a large enough effect in the repeat runs; inconclusive means weak or mixed curves; inactive means flat fitted curve, though single readings scatter.
Key:
[1] = qHTS assay to test for compound auto fluorescence at 535 nm (green) in HEK293 cells (AID 720680)
[2] = qHTS assay to test for compound auto fluorescence at 460 nm (blue) in HEK293 cell free culture (AID 720681)
Outline: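 Test compounds were pinned into cell-free culture medium (DMEM with 10% FBS) and fluorescence was read directly at Ex/Em 405/460 nm. Signals were expressed as fluorescence equivalents of triamterene, with DMSO vehicle as control.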

[3] = qHTS assay to test for compound auto fluorescence at 535 nm (green) in HEK293 cell free culture (AID 720682)
Outline: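 Green-label autofluorescence (485 nm excitation, 535 nm emission) measured on compound added to cell-free culture medium (DMEM, 10% FBS). Output is expressed relative to fluorescein.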

[4] = qHTS assay to test for compound auto fluorescence at 590 nm (red) in HEK293 cell free culture (AID 720683)
Outline: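 Tox21 10K library compounds were pinned into cell-free DMEM with 10% FBS and fluorescence was read at excitation 540 nm. Activity is expressed as Rose Bengal sodium equivalency.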

[5] = qHTS assay to test for compound auto fluorescence at 590 nm (red) in HepG2 cell free culture (AID 720684)
Outline: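 Measured in medium alone (MEM containing 10% FBS) following pintool addition of compound; emission at 590 nm with 540 nm excitation, referenced to Rose Bengal sodium.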

[6] = qHTS assay to test for compound auto fluorescence at 460 nm (blue) in HepG2 cell free culture (AID 720685)
Outline: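 Compound (23 nL) or DMSO pinned into cell-free MEM with 10% FBS; blue fluorescence read at 405/460 nm excitation/emission, expressed as auto-fluorescence equivalency to triamterene.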

[7] = qHTS assay to test for compound auto fluorescence at 535 nm (green) in HepG2 cell free culture (AID 720686)
[8] = qHTS assay to test for compound auto fluorescence at 460 nm (blue) in HepG2 cells (AID 720687)
Outline: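 Cells (2,000/well in MEM with 10% FBS) attached overnight at 37 C, then were exposed to compound or DMSO for 1 hr at 37 C, 5% CO2. Fluorescence read at Ex/Em 405/460 nm, expressed as triamterene-equivalent signal.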

[9] = molecular target: Glucocorticoid receptor (Homo sapiens) (UniProt P04150); assay: qHTS assay to identify small molecule agonists of the glucocorticoid receptor (GR) signaling pathway (AID 720691; active means well fitted activation curve with a large enough effect in the signal ratio in the repeat runs, not every such curve was filed as active; the % refers to the signal ratio)
Sequence of Glucocorticoid receptor (Homo sapiens) (P04150 whole entry, looked up): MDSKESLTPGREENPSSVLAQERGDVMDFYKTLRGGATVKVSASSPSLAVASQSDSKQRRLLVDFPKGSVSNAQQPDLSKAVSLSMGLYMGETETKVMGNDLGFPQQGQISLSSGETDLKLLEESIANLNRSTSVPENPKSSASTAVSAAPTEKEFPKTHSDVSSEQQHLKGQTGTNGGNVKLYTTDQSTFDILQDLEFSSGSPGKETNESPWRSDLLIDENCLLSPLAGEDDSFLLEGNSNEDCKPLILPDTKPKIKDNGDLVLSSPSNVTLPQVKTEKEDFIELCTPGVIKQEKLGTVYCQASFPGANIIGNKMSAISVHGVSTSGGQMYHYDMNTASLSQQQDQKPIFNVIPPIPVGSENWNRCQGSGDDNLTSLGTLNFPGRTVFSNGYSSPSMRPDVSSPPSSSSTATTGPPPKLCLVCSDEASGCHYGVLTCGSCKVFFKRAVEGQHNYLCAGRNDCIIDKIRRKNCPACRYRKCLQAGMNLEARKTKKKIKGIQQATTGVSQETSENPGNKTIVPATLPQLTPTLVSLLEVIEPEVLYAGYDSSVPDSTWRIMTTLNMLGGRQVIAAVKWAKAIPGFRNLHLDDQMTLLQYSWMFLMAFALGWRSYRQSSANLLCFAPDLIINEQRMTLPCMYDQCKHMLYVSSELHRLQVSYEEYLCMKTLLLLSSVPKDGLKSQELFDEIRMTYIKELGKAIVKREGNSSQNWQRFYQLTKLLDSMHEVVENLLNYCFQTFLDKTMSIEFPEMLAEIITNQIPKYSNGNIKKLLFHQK
Outline: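 GR-bla HeLa cells (beta-lactamase reporter under glucocorticoid response element) were plated 4 h at 37 C/5% CO2, given compounds in DMSO, and incubated 18 h at 37 C. LiveBLAzer B/G FRET substrate was added for 2 h at room temperature, then fluorescence intensity read.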

[10] = molecular target: Glucocorticoid receptor (Homo sapiens) (UniProt P04150); assay: qHTS assay to identify small molecule antagonists of the glucocorticoid receptor (GR) signaling pathway (AID 720692; active means well fitted inhibition curve with a large enough effect in the signal ratio in the repeat runs, not every such curve was filed as active; the % refers to the signal ratio)
Outline: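 GR-bla HeLa cells (beta-lactamase reporter under glucocorticoid response element) were pre-plated 4 h at 37 C, treated with compounds plus 5 nM dexamethasone (final) for 18 h, then read by LiveBLAzer B/G FRET fluorescence after 2 h.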

Measured: Potency

c1ccc(-c2ccccc2)cc1
inactive: all assays above

CCOP(=S)(OCC)SCCSCC
inactive: all assays above

CCN(CC)c1ccccc1
not listed: [8]
inactive: all other assays above

CCCC1COC(Cn2cncn2)(c2ccc(Cl)cc2Cl)O1 (stereo unspecified)
not listed: [7]
inactive: all other assays above

OCCN(CCO)CCO
not listed: [8] | [9] | [10]
inactive: all other assays above

CN(C)N=O
inactive: all assays above

CC(NC(C)(C)C)C(=O)c1cccc(Cl)c1 (stereo unspecified)
inactive: all assays above

O=Cc1cccc(Oc2ccccc2)c1
inactive: all assays above

CCC(C)(CC)c1cc(NC(=O)c2c(OC)cccc2OC)on1
not listed: [9] | [10]
inactive: all other assays above

CCc1cccc(C)c1N(C(=O)CCl)C(C)COC (stereo unspecified)
inactive: [1] | [2] | [3] | [4] | [5] | [6]

NCCc1ccc(O)cc1
not listed: [7]
inactive: all other assays above

C=CC(N)=O
inactive: all assays above

Nc1c(Cl)c(Cl)nc(C(=O)O)c1Cl
inactive: all assays above

O=[N+]([O-])c1ccccc1
inactive: all assays above

Cc1ccccc1O
not listed: [7]
inactive: all other assays above

COP(N)(=O)SC (stereo unspecified)
inactive: all assays above

Oc1ccccc1Cl
inactive: all assays above

CCCCN(CCCC)SN(C)C(=O)Oc1cccc2c1OC(C)(C)C2
inactive: all assays above

CCCN(CCC)N=O
inactive: all assays above

CCOC(=O)c1ccccc1C(=O)OCC
not listed: [8]
inactive: all other assays above

CC(C)OC(=O)Nc1cccc(Cl)c1
not listed: [9] | [10]
inactive: all other assays above

Nc1ccc(Br)cc1
not listed: [7] | [10]
inactive: all other assays above

CC(C)(C)OOC(C)(C)C
not listed: [8]
inactive: all other assays above

C#CCN(C)[C@H](C)Cc1ccccc1
inactive: all assays above

Reference: PubChem BioAssay (Tox21)
